uPA generation = inhibitors of cell surface uPA generation. 330,000 compounds, 0.31% hits. Potency, µM (titrated, usually from 38.3 µM), actives largely listed as inhibitors. cell surface uPA generation assay, qHTS; active = well fitted inhibition curve with a large enough effect; inconclusive = small, poorly fitted or top-dose-only effect; inactive = no such curve, though single readings can be large or run the other way; tested in mouse RAW 264.7 cells; also: nearly all actives have a fitted effect of over 55% in size
HT1080-NT tox = kills 2HG-producing HT-1080-NT fibrosarcoma cells; HT-1080-NT fibrosarcoma viability, CellTiter-Glo ATP luminescence, 48 h; Potency, µM (top dose mostly 46.1 µM), actives largely listed as cytotoxic; 360,000 compounds, 1.6% hits;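 also: NT is the 2HG producing partner of a matched IDH1 knockdown line; nearly all actives have a fitted effect of over 55% in size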
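Fibrosarcoma NT cells, 750 per well in 5% FBS RPMI, were exposed to compound for 48 hours. Viability: CellTiter-Glo luminescence.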
DT40 TDP1 CPT = growth inhibition of DT40 Tdp1-/-;hTDP1 cells with camptothecin (screen for TDP1 inhibitors); chicken DT40 Tdp1-/-;hTDP1 cells + 20 nM CPT, ATP luminescence, 48 h; Potency, µM (top dose mostly 46.2 µM), most hits filed as inhibitors; 420,000 compounds, 12% hits; AID 686979; also: nearly all actives have a fitted effect of over 55% in size
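Cell growth measured by CellTiter-Glo luminescence after a minimum 48 h, 37 C compound exposure with 20 nM CPT in Tdp1-knockout DT40 cells stably expressing hTDP1, seeded 400/well; qHTS titration format.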
HT1080 IDH1KD tx = toxicity to HT-1080 IDH1 knockdown cells (counter line) | HT-1080 IDH1 knockdown viability, ATP luminescence, 48 h | Potency, µM (doses to about 46.1 µM), usual class: cytotoxic | 360,000 compounds, 2% hits | AID 686971
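Knockdown cells (IDH1KD HT-1080) received compounds 2 h after plating at 750 cells/well and were kept 48 h at 37 °C in 5% FBS RPMI. A CellTiter-Glo luminescence read gave % activity for curve fitting.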
TDP1 cell noCPT = qHTS for Inhibitors of human tyrosyl-DNA phosphodiesterase 1 (TDP1): qHTS in cells in absence of CPT; Potency, µM (series often up to 46.2 µM), most hits filed as inhibitors; AID 686978, 2013; DT40 Tdp1-/- hTDP1 cells, no CPT, ATP luminescence, 48 h; 420,000 compounds, 15% hits; also: nearly all actives have a fitted effect of over 55% in size
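Stably hTDP1-transfected Tdp1-null chicken DT40 cells were treated with library compounds minus camptothecin and grown for at least 48 hr at 37 °C, after which cellular ATP was quantified by luminescence.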
IL-1B inflam inh = inflammasome signaling inhibition, IL-1 beta readout; THP-1 LPS/ATP IL-1B secretion, AlphaLISA, 16 h; hits give low values; activity change, % at 57.5 µM; 360,000 compounds, 4.7% hits; in the data active = activity change below about -50%; inconclusive = mostly about -30% to -49%
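THP-1 cells pretreated 1 hr with compounds (up to 57.5 uM final), then stimulated with LPS (250 ng/mL final) plus ATP (1.25 mM final); secreted IL-1B measured by AlphaLISA after 16 hr, decreased signal indicating inhibition.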
Numbers stand for hits; [ ] = remark or other dose. Most compounds without a hit are left out; they make up all but 19% or so of the library. Unless noted, calls follow the shape of the dose curve; as a rule, active = well fitted curve in the direction sought with a large enough effect; inconclusive = small, poorly fitted or top-dose-only effect, or another doubt; inactive = no such curve, though single readings can be large; an effect the other way counts as inactive or inconclusive.

Screening COC(=O)c1c(NC(=O)/C=C/C(=O)O)sc(Cc2ccccc2)c1C returned uPA generation inactive, HT1080-NT tox inactive, DT40 TDP1 CPT 20.6µM, HT1080 IDH1KD tx inconclusive, TDP1 cell noCPT inconclusive and IL-1B inflam inh -110.9.
Screening CCOC(=O)C1=C(c2ccccc2)NC(SC)=C(C#N)C1c1ccco1 (stereo not drawn) returned uPA generation inactive, HT1080-NT tox inactive, DT40 TDP1 CPT 18.4µM, HT1080 IDH1KD tx inactive, TDP1 cell noCPT 20.6µM and IL-1B inflam inh inactive.
`O=C(N/N=C/c1cccc2ccccc12)c1cccc(F)c1` gave uPA generation inactive, HT1080-NT tox inactive, DT40 TDP1 CPT inactive, HT1080 IDH1KD tx inactive, TDP1 cell noCPT inactive and IL-1B inflam inh -63.
Screening CC(=O)Nc1cccc(-c2ccnc3c2CC(C(=O)NCc2ccc(F)c(F)c2)O3)c1 (stereo not drawn) returned HT1080-NT tox inconclusive, DT40 TDP1 CPT 3.26µM, HT1080 IDH1KD tx inconclusive, TDP1 cell noCPT 3.26µM and IL-1B inflam inh inactive.
Screening O=C(CN1C(=O)c2ccc([N+](=O)[O-])cc2C1=O)NCc1ccc(C(=O)O)cc1 returned uPA generation inactive, HT1080-NT tox inactive, DT40 TDP1 CPT inactive, HT1080 IDH1KD tx inactive, TDP1 cell noCPT inactive and IL-1B inflam inh inactive.
`COc1cccc(Cn2c(NCC(C)C)nc3c2c(=O)n(C)c(=O)n3C)c1` gave HT1080-NT tox inconclusive, DT40 TDP1 CPT 29µM, HT1080 IDH1KD tx inconclusive, TDP1 cell noCPT 23µM and IL-1B inflam inh inactive.
COc1cc(C2c3c(-c4ccccc4O)n[nH]c3C(=O)N2CCO)ccc1OCc1ccccc1 (stereo not drawn) was read as DT40 TDP1 CPT inactive and TDP1 cell noCPT 25.9µM.
Screening Cc1c(C)n(CC(O)CN2CCCCC2)c2ccccc12 (stereo not drawn) returned uPA generation inactive, HT1080-NT tox inactive, DT40 TDP1 CPT inactive, HT1080 IDH1KD tx inactive, TDP1 cell noCPT inactive and IL-1B inflam inh inconclusive.
For CCCC(=O)NCc1nc2cccnc2n1Cc1ccc(F)cc1 the results were DT40 TDP1 CPT inactive and TDP1 cell noCPT inactive.
`CSc1cccc(NC(=O)CCCOc2cc(=O)n(C)c3ccccc23)c1` gave HT1080-NT tox inactive, DT40 TDP1 CPT inconclusive, HT1080 IDH1KD tx inactive, TDP1 cell noCPT inconclusive and IL-1B inflam inh inactive.
`COc1ccccc1NS(=O)(=O)c1cc(NC(=O)c2ccccc2C)ccc1N1CCOCC1` gave uPA generation inactive, HT1080-NT tox inactive, DT40 TDP1 CPT inconclusive, HT1080 IDH1KD tx inactive, TDP1 cell noCPT inconclusive and IL-1B inflam inh inactive.
For COCCCNc1c2c3c(cccc3[nH]c1=O)C(=O)c1ccccc1-2 the results were uPA generation inconclusive, HT1080-NT tox inconclusive, DT40 TDP1 CPT 14.6µM, HT1080 IDH1KD tx inconclusive, TDP1 cell noCPT 16.4µM and IL-1B inflam inh inactive.
For Cc1cc([N+](=O)[O-])cc(/C=N\NC(=O)C2COc3ccccc3O2)c1O (stereo not drawn) the results were uPA generation inactive, HT1080-NT tox inconclusive, DT40 TDP1 CPT 16µM, HT1080 IDH1KD tx inconclusive, TDP1 cell noCPT 13µM and IL-1B inflam inh inactive.
CCC(CO)N=CC1=C(O)CC(c2ccccc2)CC1=O (stereo not drawn) was read as uPA generation inactive, HT1080-NT tox inactive, DT40 TDP1 CPT inactive, HT1080 IDH1KD tx inactive, TDP1 cell noCPT inactive and IL-1B inflam inh inactive.
`CCN(CC)CC(O)CCCCCCCCC(=O)OC` (stereo not drawn) gave uPA generation inactive, HT1080-NT tox inactive, DT40 TDP1 CPT inactive, HT1080 IDH1KD tx inactive, TDP1 cell noCPT inactive and IL-1B inflam inh inactive.
`Cc1ccc(S(=O)(=O)c2ccc([N+](=O)[O-])cn2)cc1` gave uPA generation inactive, HT1080-NT tox 2.6µM, DT40 TDP1 CPT 0.46µM, HT1080 IDH1KD tx 4.6µM, TDP1 cell noCPT 0.52µM and IL-1B inflam inh -105.
Screening CCOC(=O)C1=NNC(C(=O)c2ccc(Cl)cc2)C1c1ccc(OC)cc1 (stereo not drawn) returned uPA generation inactive, HT1080-NT tox inactive, DT40 TDP1 CPT inconclusive, HT1080 IDH1KD tx inactive, TDP1 cell noCPT 18.4µM and IL-1B inflam inh inactive.
For CC(C)/C(C=O)=C(/NC1CCCCC1)c1ccccc1 the results were uPA generation inactive, HT1080-NT tox inactive, DT40 TDP1 CPT inactive, HT1080 IDH1KD tx inactive, TDP1 cell noCPT inconclusive and IL-1B inflam inh inconclusive.
Cc1ccccc1-n1c(O)c(C=NC2CCS(=O)(=O)C2)c2ccccc2c1=O (stereo not drawn) was read as uPA generation inactive, HT1080-NT tox inactive, DT40 TDP1 CPT inactive, HT1080 IDH1KD tx inactive, TDP1 cell noCPT inconclusive and IL-1B inflam inh inactive.
`On1onc2c3cc(-c4ccccc4)nc3ccc21` gave uPA generation inactive, HT1080-NT tox inactive, DT40 TDP1 CPT 2.9µM, HT1080 IDH1KD tx inconclusive, TDP1 cell noCPT 5.2µM and IL-1B inflam inh inactive.
CCOC(=O)c1c(C)oc2c1c(C=NCC1CCCO1)c(O)c1ccccc12 (stereo not drawn) was read as uPA generation inactive, HT1080-NT tox inactive, DT40 TDP1 CPT inconclusive, HT1080 IDH1KD tx inactive, TDP1 cell noCPT 18µM and IL-1B inflam inh inactive.
COc1ccccc1N1CCN(C(=O)C2CCCN(S(=O)(=O)c3ccc4c(c3)oc(=O)n4C)C2)CC1 (stereo not drawn) was read as uPA generation inactive, HT1080-NT tox inactive, DT40 TDP1 CPT 26µM, HT1080 IDH1KD tx inactive, TDP1 cell noCPT 8.2µM and IL-1B inflam inh inactive.
`COc1cc(-c2nc3cnccn3c2Nc2ccc(C)cc2)ccc1O` gave uPA generation inconclusive, HT1080-NT tox inconclusive, DT40 TDP1 CPT inconclusive, HT1080 IDH1KD tx 16µM, TDP1 cell noCPT inconclusive and IL-1B inflam inh inactive.
`O=C1C(C=Nc2ccccc2O)=C(O)c2ccccc21` gave uPA generation inconclusive, HT1080-NT tox 6.3µM, DT40 TDP1 CPT 3.3µM, HT1080 IDH1KD tx 6.3µM, TDP1 cell noCPT 1.3µM and IL-1B inflam inh inactive.
For Cc1cccc2c(N=O)c(O)n(CCc3ccccc3)c12 the results were uPA generation inactive, HT1080-NT tox inactive, DT40 TDP1 CPT inactive, HT1080 IDH1KD tx inactive, TDP1 cell noCPT inconclusive and IL-1B inflam inh inactive.
For CCc1cc(CNC(=O)C2CCC(=O)N(Cc3cccc(F)c3)C2)on1 (stereo not drawn) the results were uPA generation inactive, HT1080-NT tox inactive, DT40 TDP1 CPT inactive, HT1080 IDH1KD tx inactive, TDP1 cell noCPT inactive and IL-1B inflam inh inactive.
For COc1ccccc1/C=N/NC(=O)c1cccc2ccccc12 the results were uPA generation inactive, HT1080-NT tox inactive, DT40 TDP1 CPT 23µM, HT1080 IDH1KD tx inactive, TDP1 cell noCPT inconclusive and IL-1B inflam inh inactive.
For O=C(c1ccc2c3c(cccc13)CC2)C1CCCN(C(=O)c2cccnc2)C1 (stereo not drawn) the results were uPA generation inactive, HT1080-NT tox inactive, DT40 TDP1 CPT 12µM, HT1080 IDH1KD tx inactive, TDP1 cell noCPT 21µM and IL-1B inflam inh inactive.
